# In the supplement of paper PMC13380429:
# Columns and labels:
# [1] = test system: Vero E6 infected with SARS-CoV-2; assay: morphology score (similarity to uninfected cells); higher = more like uninfected cells; conditions: 24 h
# [2] = test system: Vero E6 infected with SARS-CoV-2; assay: SARS-CoV-2 infection rate relative to infected DMSO; higher = more infection, active = 60 or less; conditions: 24 h
Structure (SMILES),morphology score [1],SARS-CoV-2 infection rate [2]
O=C(/C=C/c1ccc2ccccc2n1)c1ccncc1 (0.833333 µM),0.0453,104% (inactive)
COC(=O)[C@@H]1C[C@H](OC(C)=O)C(=O)[C@H]2[C@@]1(C)CC[C@H]1C(=O)O[C@H](c3ccoc3)C[C@]21C [salvinorin-A] (10 µM),0.127,100% (inactive)
CNCCCC1(c2ccccc2)OC(C)(C)c2ccccc21 (configuration not stated) [talopram] (10 µM),-0.07,111% (inactive)
COc1ccc(-c2cc3nccn3c(Nc3ncccc3C(N)=O)n2)cc1OC (0.833333 µM),0.46,27% (active)
c1ccc(CN2CCC3(CCc4ccccc43)CC2)cc1 (10 µM),0.228,80.5% (inactive)
COc1ccc2nc3[nH]nc(C)c3c(NCCOCCO)c2c1 (10 µM),-0.00598,111% (inactive)
Nc1ccn([C@@H]2CS[C@H](CO)O2)c(=O)n1 [lamivudine] (10 µM),-0.00863,102% (inactive)
OC[C@@H](O)[C@@H](O)CO [erythritol] (10 µM),0.135,87.5% (inactive)
COc1cccc2c1C(=O)c1c(O)c3c(c(O)c1C2=O)C[C@@](O)(C(=O)CO)C[C@@H]3O[C@H]1C[C@H](N)[C@H](O[C@@H]2CCCCO2)[C@H](C)O1 [pirarubicin] (10 µM),-0.0488,118% (inactive)
NC(=O)C1=CN([C@@H]2O[C@H](COP(=O)(O)OP(=O)(O)OC[C@H]3O[C@@H](n4cnc5c(N)ncnc54)[C@H](OP(=O)(O)O)[C@@H]3O)[C@@H](O)[C@H]2O)C=CC1 (10 µM),-0.0816,106% (inactive)
Nc1ccc(S(=O)(=O)NC(=O)c2ccccc2)cc1 [sulfabenzamide] (10 µM),0.0893,106% (inactive)
CC(C)C[C@H](NC(=O)CNC(=O)c1cc(Cl)ccc1Cl)B(O)O [ixazomib] (0.833333 µM),-0.0337,93.5% (inactive)
CCC(=O)c1cc(-c2ccc(Cl)cc2)n(-c2ccc(S(N)(=O)=O)cc2)c1C (10 µM),0.104,102% (inactive)
CCCCN(CCCC)CC(O)c1cc(Cl)cc2c1-c1ccc(Cl)cc1/C2=C/c1ccc(Cl)cc1 (configuration not stated) [lumefantrine] (10 µM),0.15,91.5% (inactive)
O=C(NCCO)c1cccc(-c2cc(Nc3ccc(OC(F)(F)F)cc3)ncn2)c1 (10 µM),-0.0129,98.5% (inactive)
CC(=O)c1cc2c(o1)C(=O)c1ccccc1C2=O [napabucasin] (0.833333 µM),0.309,89% (inactive)
O=C(Nc1cc(C(F)(F)F)cc(C(F)(F)F)c1)c1cnc(Cl)nc1C(F)(F)F (10 µM),-0.17,111% (inactive)
C=C[C@@](C)(/C=C/c1ccc(O)cc1)CCC=C(C)C [bakuchiol] (10 µM),-0.328,114% (inactive)
Cc1ccc(OC[C@@H](O)[C@H](C)NC(C)C)c2c1CCC2 (racemic) (10 µM),-0.0205,110% (inactive)
C[N+]1(C)[C@@H]2CC[C@H]1C[C@@H](OC(=O)C(CO)c1ccccc1)C2 (some centres not stated) [methylatropine-nitrate] (10 µM),0.131,104% (inactive)
CC(=O)c1ccc(NS(C)(=O)=O)c(Oc2ccc(F)cc2F)c1 (10 µM),0.115,92.5% (inactive)
